WRN helicase inh = WRN helicase (human) inhibition; Q14191; WRN helicase unwinding, fluorescent forked duplex, kinetic; 360,000 compounds, 0.46% hits; Potency, µM (series often up to 114 µM), for inactives: at the highest dose activity change, negative = inhibition, most hits filed as inhibitors; also: potency is read from the fitted curve at half-maximal effect; % is scaled to controls: 0 for no effect and ±100 for the full control effect; nearly all actives have a fitted effect of over 55% in size
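WRN at 20 nM final was preincubated with compound for 15 min at room temperature; reaction started with 100 nM forked duplex oligonucleotide carrying fluorophore and quencher plus 2 mM ATP (final). Unwinding followed kinetically by red fluorescence (ex 525/em 598 nm).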
FEN1 inhibitor = inhibitors of human flap endonuclease 1 | Recombinant FEN1 flap cleavage, fluorescence, 15 min | P39748 | 390,000 compounds, 0.35% hits | Potency, µM (highest dose often 114 µM), inactives show at the top dose activity change, negative = inhibition, actives largely listed as inhibitors; also: potency is read from the fitted curve at half-maximal effect; % is scaled to controls: 0 for no effect and ±100 for the full control effect; nearly all actives have a fitted effect of over 65% in size
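Reaction started by adding substrate (50 nM final) to 10 nM enzyme after 15 min room-temperature compound preincubation. Reads at 0 and 15 min, with data normalized and fitted to a four-parameter Hill equation.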
PI5P4Ka inh = blocks human PI5P4K alpha kinase activity | P48426 | PI5P4Kalpha enzyme, ADP-Glo luminescence, 60 min; active compounds read low | 330,000 compounds, 1.2% hits | max response, %; active = max response of -50% or lower; inconclusive = between -30% and -50%; inactive = -30% or higher; also: value at the top dose of about 77 µM; % is scaled to controls: 0 for no effect and ±100 for the full control effect
Target sequence (P48426 whole entry, looked up): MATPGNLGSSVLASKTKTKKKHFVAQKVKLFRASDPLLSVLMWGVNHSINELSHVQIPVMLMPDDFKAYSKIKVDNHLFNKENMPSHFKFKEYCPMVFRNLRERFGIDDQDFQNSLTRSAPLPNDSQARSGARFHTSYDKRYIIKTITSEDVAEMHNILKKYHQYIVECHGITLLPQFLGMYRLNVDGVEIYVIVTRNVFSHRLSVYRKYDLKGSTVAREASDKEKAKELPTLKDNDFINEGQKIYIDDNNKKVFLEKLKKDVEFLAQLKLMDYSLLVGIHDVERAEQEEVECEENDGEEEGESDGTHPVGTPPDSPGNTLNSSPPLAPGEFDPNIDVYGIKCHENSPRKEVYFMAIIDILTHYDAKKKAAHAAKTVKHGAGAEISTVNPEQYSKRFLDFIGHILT
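Enzyme plus substrate dispensed, test compounds pinned in, then ATP (5 microM final) added. After 60 min at RT, ADP-Glo reagent 1 for 45 min and reagent 2 for 30 min preceded luminescence imaging.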
Tb PGK inh = blocks T. brucei phosphoglycerate kinase; P07378; Potency, µM (series often up to 57.5 µM), inactives show at the top dose activity change, negative = inhibition, usual class: inhibitors; PGK/GAPDH coupled, Kinase-Glo luminescence, 60 min; 380,000 compounds, 0.043% hits; AID 602233; also: potency is read from the fitted curve at half-maximal effect; % is scaled to controls: 0 for no effect and ±100 for the full control effect; nearly all actives have a fitted effect of over 60% in size
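Luminescent ATP detection (Kinase-Glo Plus) follows a 60-minute room-temperature incubation, with wells lacking PGK as controls. Buffer: 100 mM TEA (pH 7.6), 5 mM MgCl2, 0.01% Tween-20. Coupling enzyme GAPDH (100 nM final) supplies unstable 1,3-BPG in-well.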
Glioma ERSR ind = inducers of ER stress response in human glioma cells. AID 602332. U87-MG GRP78 promoter luciferase reporter, 16 h. 420,000 compounds, 0.02% hits. Potency, µM, for inactives: top-dose activation, actives largely listed as activators; also: potency is read from the fitted curve at half-maximal effect; series mostly up to about 76 µM; % of control where 0% means no effect; nearly all actives have a fitted effect of over 35% in size
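Stably transfected U87-MG glioma cells carrying a GRP78-based luciferase sensor; 16 h compound incubation. Luminescence end-point read 10 min after Bright-Glo addition at room temperature.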
Pin1 inhibitor = blocks the human prolyl isomerase Pin1 | 390,000 compounds, 0.009% hits | AID 504891 | Potency, µM (series often up to 115 µM), inactives show at the top dose activity, negative = inhibition, actives largely listed as inhibitors | Pin1 FP peptide displacement, HiFluor488, 10 min; active = well fitted inhibition curve with a large enough effect in the polarisation, with a control signal flat, not every such curve was filed as active; inconclusive = small, poorly fitted or top-dose-only effect, or effect the other way, or a change in a side signal; inactive = no such curve, though single readings can be large or run the other way; the % refers to the polarisation; also: potency is read from the fitted curve at half-maximal effect; % is scaled to controls: 0 for no effect and ±100 for the full control effect
Target sequence (Q13526 whole entry, looked up): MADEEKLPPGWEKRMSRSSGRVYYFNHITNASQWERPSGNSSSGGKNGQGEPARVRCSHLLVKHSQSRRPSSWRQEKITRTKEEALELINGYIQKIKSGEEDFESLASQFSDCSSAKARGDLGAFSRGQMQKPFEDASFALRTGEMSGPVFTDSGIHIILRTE
* = called active by the depositor. Rows were chosen to be rich in hits. Some 1.3% of all compounds tested hit in one or more screens of this group. Unless noted, calls follow the shape of the dose curve; as a rule, active = well fitted curve in the direction sought with a large enough effect; inconclusive = small, poorly fitted or top-dose-only effect, or another doubt; inactive = no such curve, though single readings can be large; an effect the other way counts as inactive or inconclusive.

`O=C(CCCN1C(=O)/C(=C\c2cccs2)SC1=S)Nc1ccc(O)cc1C(=O)O` gave WRN helicase inh -12.6%, FEN1 inhibitor 16.6%, PI5P4Ka inh inconclusive, Tb PGK inh -4.9%, Glioma ERSR ind -11.7% and Pin1 inhibitor 2.8%.
C=CCn1c(COc2ccccc2)nnc1SCc1ccc(C#N)cc1 was read as WRN helicase inh 8.6%, FEN1 inhibitor 0.2%, PI5P4Ka inh -3.4, Tb PGK inh inactive, Glioma ERSR ind -6.7% and Pin1 inhibitor -6.9%.
For Cc1ccc(C(=O)Nc2cccc(-c3nc(CNC(=O)c4ccc5ccccc5n4)c(C)o3)c2)s1 the results were Glioma ERSR ind -0.7%.
Screening CC(O)(COc1ccccc1)c1ccc2c(c1)CN(Cc1cccn1-c1ccccn1)CCO2 (stereo not given) returned Glioma ERSR ind -3.4%.
O=S1(=O)N=C(Oc2cccc(-c3ccccc3)c2)c2ccccc21 was read as Pin1 inhibitor -0.9%.
For O=C1/C(=C/c2ccc(O)c(O)c2)Oc2cc(O)ccc21 the results were WRN helicase inh inconclusive, FEN1 inhibitor inconclusive, PI5P4Ka inh -63.8*, Tb PGK inh -13.3%, Glioma ERSR ind 12.5% and Pin1 inhibitor inconclusive.
N#Cc1ccc(CC(=O)c2ccccc2)[nH]c1=O was read as WRN helicase inh 56.2µM*, FEN1 inhibitor 2.9%, PI5P4Ka inh -16.5, Tb PGK inh -8.0%, Glioma ERSR ind 1.2% and Pin1 inhibitor inconclusive.
`Nc1c(C(=O)Nc2nccs2)sc2nc(-c3cccs3)cc(C(F)(F)F)c12` gave WRN helicase inh -9.6%, FEN1 inhibitor -4.6%, PI5P4Ka inh -16.3, Tb PGK inh -9.0%, Glioma ERSR ind 7.2% and Pin1 inhibitor inconclusive.
Screening COc1cc2nc(-c3ccccc3C)oc(=O)c2cc1OC returned WRN helicase inh -33.7%, FEN1 inhibitor 8.2%, PI5P4Ka inh 6.3, Tb PGK inh -9.3%, Glioma ERSR ind -3.4% and Pin1 inhibitor 0.3%.
For CC(NC(=O)/C(C#N)=C/c1ccc([N+](=O)[O-])o1)c1ccccc1 (stereo not given) the results were WRN helicase inh 56.2µM*, FEN1 inhibitor inconclusive, PI5P4Ka inh inconclusive, Tb PGK inh inactive, Glioma ERSR ind -19.2% and Pin1 inhibitor inconclusive.
`CCC1(C2CCN(Cc3cc4ccccc4o3)CC2)NC(=O)N(CC2COc3ccccc3O2)C1=O` (stereo not given) gave Glioma ERSR ind -2.5%.
For O=c1oc2ccccc2c2oc3cc(O)c(O)cc3c12 the results were WRN helicase inh 44.7µM*, FEN1 inhibitor 44.7µM*, PI5P4Ka inh -64.4*, Tb PGK inh -8.0%, Glioma ERSR ind inconclusive and Pin1 inhibitor inconclusive.
For Cn1cnc([N+](=O)[O-])c1NC(C)(C)C the results were WRN helicase inh 2.0%, FEN1 inhibitor 3.5%, PI5P4Ka inh 3.4, Tb PGK inh 0.0%, Glioma ERSR ind -3.4% and Pin1 inhibitor 1.1%.
`COC(=O)c1ccc2c(c1)C(C)(C)C(/C=C/c1ccc(OC)c(OC)c1OC)=[N+]2C` gave WRN helicase inh 50.1µM*, FEN1 inhibitor inconclusive, PI5P4Ka inh -19.7, Tb PGK inh -2.9%, Glioma ERSR ind -18.3% and Pin1 inhibitor inconclusive.
CC(=O)Nc1ccc(Sc2ccccc2C(=O)O)cn1 was read as WRN helicase inh -1.9%, FEN1 inhibitor -13.2%, PI5P4Ka inh -56.0*, Tb PGK inh -2.2%, Glioma ERSR ind -7.0% and Pin1 inhibitor -0.5%.
COC1=CC(=O)C=C(OC)C1=O was read as WRN helicase inh 44.7µM*, FEN1 inhibitor inconclusive, PI5P4Ka inh -50.9*, Tb PGK inh 3.5%, Glioma ERSR ind -10.5% and Pin1 inhibitor -7.6%.
For O=C(CCCn1c(SCC(=O)c2ccc(O)c(O)c2)nc2ccccc2c1=O)NCC1CCCO1 (stereo not given) the results were WRN helicase inh 22.4µM*, FEN1 inhibitor -22.5%, Tb PGK inh -20.2%, Glioma ERSR ind 2.7% and Pin1 inhibitor inconclusive.
For Cc1ccc(NC(=O)c2cc(S(=O)(=O)N(C)C)ccc2N2CCCC2)cc1S(=O)(=O)N(C)C the results were WRN helicase inh -5.8%, FEN1 inhibitor -2.2%, PI5P4Ka inh -12.7, Tb PGK inh 1.5%, Glioma ERSR ind 31.6µM* and Pin1 inhibitor 9.8%.
